Hit rate of the full screen: of about 310,000 compounds, about 14,000 (4.5%) showed an effect of 50% or more. The effect is printed as a negative number. The sample holds strong results, similar compounds and a random draw of the others, so the mix is not that of the screen.
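Also: peak tail current of the secondary pulse compared with the same well before compound.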

For this experiment, the target named is human ether-à-go-go-related gene (hERG) potassium channel (human, UniProt Q12809). Kind of experiment: primary screen, population patch clamp on CHO cells stably expressing hERG; higher = less effect of the substance.
Chain of human ether-à-go-go-related gene (hERG) potassium channel (Q12809 whole entry, looked up): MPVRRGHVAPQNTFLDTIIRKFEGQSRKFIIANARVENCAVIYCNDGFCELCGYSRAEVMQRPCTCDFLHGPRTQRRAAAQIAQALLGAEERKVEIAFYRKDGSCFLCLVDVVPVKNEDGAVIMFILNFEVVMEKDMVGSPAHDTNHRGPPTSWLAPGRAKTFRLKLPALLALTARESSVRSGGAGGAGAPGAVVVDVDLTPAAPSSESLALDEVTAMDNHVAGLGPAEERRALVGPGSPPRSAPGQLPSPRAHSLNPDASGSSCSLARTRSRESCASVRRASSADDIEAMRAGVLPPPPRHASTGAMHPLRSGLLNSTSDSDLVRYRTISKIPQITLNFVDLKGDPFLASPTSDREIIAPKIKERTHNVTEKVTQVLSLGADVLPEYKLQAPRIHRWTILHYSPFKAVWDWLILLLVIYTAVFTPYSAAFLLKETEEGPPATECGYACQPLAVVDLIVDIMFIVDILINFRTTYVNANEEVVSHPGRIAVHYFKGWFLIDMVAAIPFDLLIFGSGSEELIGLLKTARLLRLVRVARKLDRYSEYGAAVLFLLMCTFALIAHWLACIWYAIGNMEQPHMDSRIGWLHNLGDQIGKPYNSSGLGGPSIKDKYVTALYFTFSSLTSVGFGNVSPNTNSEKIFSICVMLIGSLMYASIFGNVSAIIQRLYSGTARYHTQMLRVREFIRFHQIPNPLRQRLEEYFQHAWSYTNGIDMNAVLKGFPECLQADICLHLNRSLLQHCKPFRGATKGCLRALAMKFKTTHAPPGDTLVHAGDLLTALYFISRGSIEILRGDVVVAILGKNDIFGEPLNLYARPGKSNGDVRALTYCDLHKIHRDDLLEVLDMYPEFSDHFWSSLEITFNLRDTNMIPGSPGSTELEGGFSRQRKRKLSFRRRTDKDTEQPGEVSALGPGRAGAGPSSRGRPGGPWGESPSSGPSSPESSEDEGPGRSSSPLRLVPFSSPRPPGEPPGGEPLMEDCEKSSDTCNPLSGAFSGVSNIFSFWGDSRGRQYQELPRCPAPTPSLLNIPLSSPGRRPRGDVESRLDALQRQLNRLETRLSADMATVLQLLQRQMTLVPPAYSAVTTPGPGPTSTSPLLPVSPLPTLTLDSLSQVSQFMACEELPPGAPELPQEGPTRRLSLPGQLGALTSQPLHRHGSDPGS
In the case of `COc1ccc(-c2ncc(CN3CCN(CCC(C)C)C(CCO)C3)cn2)cc1` (stereo not drawn), the “hERG current change (%, negative = inhibition) at 10uM” value is listed as -43.4%.
As for `CC1(C(=O)O)COC(c2ccc(Cl)cc2)OC1` (stereo not drawn), the figure is -25.3%; as for `COc1cc(NC(=O)C2CCCN(c3ncnc4c3nc3n4CCCCC3)C2)cc(OC)c1OC` (stereo not drawn), -6.46%; as for `Cc1cccc2c1NC(C)CC2C.Cl` (stereo not drawn), 8.01%.
As for `COc1cc(CNCCc2ccc(S(N)(=O)=O)cc2)ccc1OCc1ccc(Cl)cc1.Cl`, the figure is -31.8%; as for `Cc1nc([N+](=O)[O-])cn1Cc1cccc([N+](=O)[O-])c1`, -8.42%.
As for `CCOC(=O)CNC(=O)CSc1nc2cccnc2n1C`, the figure is 7.54%; as for `CCOC(=O)C1(CCCc2ccccc2)CCN(C(=O)C(C)n2cncn2)CC1` (stereo not drawn), -29%; as for `CCOc1ccc(S(=O)(=O)Nc2cccc(C(=O)NCC3(N4CCCCC4)CCCCC3)c2)cc1`, -71.6%.
As to `Cc1nn(CCCC(=O)Nc2ccccn2)c(C)c1[N+](=O)[O-]`, the “hERG current change (%, negative = inhibition) at 10uM” value turned out to be 18.3%.
On to `Cc1nn(C(C)C)c(C)c1[C@@H]1C[C@H]2CN(Cc3cccc(Cl)c3)C(=O)[C@]23CCCN13`, for which the “hERG current change (%, negative = inhibition) at 10uM” value is reported as -29.2%.
As for `CCC(=O)N1CCN(c2ccccc2NC(=S)NC(=O)c2cccc([N+](=O)[O-])c2)CC1`, the figure is -69.9%; as for `COc1ccc(CC(=O)Nc2cc(C)ccc2O)cc1OC`, 4.22%; as for `Cc1cc(N2CCN(S(=O)(=O)c3ccc(Cl)c(Cl)c3)CC2)c2ccccc2n1`, -45.3%.
As for `Cc1ccc(C(=O)COC(=O)CNS(=O)(=O)c2ccc(C)cc2)cc1`, the figure is 12.4%.
Consider `O=C(Cc1ccccn1)c1ccc(Cl)cc1`, for which the “hERG current change (%, negative = inhibition) at 10uM” value was 17%.
Regarding `NC(=S)N/N=C1\CCOc2ccc(Cl)cc21`, the “hERG current change (%, negative = inhibition) at 10uM” value is on record as 1.36%.
As for `CSc1cccc(NC(=S)N(CCCN2CCCC2)Cc2cccs2)c1`, the figure is -63.7%; as for `O=C(O)c1ccccc1C(=O)Nc1ccc(Br)c(C(F)(F)F)c1`, -70.6%; as for `Cc1ccc(CN2CCc3c(OCC(=O)Nc4cc(C)ccc4C)cccc3C2=O)cc1`, 4.23%.
As for `Cc1ccc(NC(=O)COc2ccc(-n3ccnc3)cc2)cc1Cl`, the figure is -33.6%; as for `O=C(CSc1nnc(-c2cccnc2)n1CCc1ccccc1)NCc1ccccc1`, -10.9%.
Take `Cc1cccc(-c2nnc(SCC(=O)Nc3nc4c(s3)CCCC4)n2C)c1`: the “hERG current change (%, negative = inhibition) at 10uM” value was -37.3%.
For the compound `C/C(=N\NC(=O)c1cc(-c2ccccc2C)nc2ccccc12)c1cccnc1`, the “hERG current change (%, negative = inhibition) at 10uM” value is listed as -10.3%.
Regarding `Fc1ccccc1CN1CCN(c2ccc(Cl)cc2)CC1`, the “hERG current change (%, negative = inhibition) at 10uM” value is 1.71%.
As for `CC(C(O)c1ccc(O)cc1)N1CCC(Cc2ccccc2)CC1.O.O=C(O)C(O)C(O)C(=O)O` (stereo not drawn), the figure is -65.4%.
As for `CCOC(=O)C1(Cc2cccc(OC)c2)CCN(C(C)CC(C)(C)O)CC1` (stereo not drawn), the figure is -28.5%.
As for `O=C(COc1ccc(NC(=O)c2ccccc2[N+](=O)[O-])cc1)c1ccc(F)cc1`, the figure is 2.93%; as for `COc1ccccc1C(=O)n1nc(-c2ccccc2)nc1N`, 0.335%.
`CC1=C(C(=O)N2CCCC(C(=O)c3cccc(C(F)(F)F)c3)C2)OCCO1` (stereo not drawn): the “hERG current change (%, negative = inhibition) at 10uM” value is given as 2.26%.
As for `COc1ccc2cc(CN(Cc3ccco3)Cc3nnnn3C3CCCCC3)c(=O)[nH]c2c1`, the figure is -19.4%; as for `Cc1cccn2c(=O)c3cc(S(=O)(=O)c4ccc(F)cc4)c(=N)n(Cc4ccco4)c3nc12`, -34.8%; as for `Cc1cccc(NC(=O)c2ccc(S(=O)(=O)N3CCCCC3)cc2)n1`, -6.69%.
For `COc1ccc(CN(C)Cc2c(O)ccc3ccccc23)cc1`, the “hERG current change (%, negative = inhibition) at 10uM” value is recorded as -24.7%.
As for `CS(=O)(=O)N1CCC(Oc2cccc(C(=O)NCCCC3CCCC3)c2)CC1`, the “hERG current change (%, negative = inhibition) at 10uM” value was -30.3%.
As for `OCC1(Cc2ccccc2)CCN(Cc2cnc(-c3ccc(Cl)cc3)nc2)CC1`, the figure is -47.1%; as for `O=C(COc1ccc2ccccc2c1)NNC(=O)c1ccc([N+](=O)[O-])cc1`, -1.08%.
As for `O=c1c2c(nc3nc(NCc4ccc(Cl)cc4)[nH]n13)CCC2`, the figure is 23.2%; as for `COC(=O)[C@@H]1C[C@@H]2CC[C@@H](O)C[C@@H]2N1Cc1ccc(Cl)cc1`, 23.7%; as for `O=C(Nc1ccccc1C(=O)NCCCN1CCOCC1)c1cccc([N+](=O)[O-])c1`, -52.7%.
`Cc1ccc(S(=O)(=O)N(C)c2ccc(OCC(=O)NCC3(N(C)C)CCCCC3)cc2)cc1`: the “hERG current change (%, negative = inhibition) at 10uM” value was -73.5%.
As for `CN=C1c2cc3cc(OC)ccc3n2CCN1C.Cl`, the “hERG current change (%, negative = inhibition) at 10uM” value is listed as -53%.
In the case of `O=C(O)c1cccc2c1NC(C(=O)O)C1CC(Sc3ccccc3[N+](=O)[O-])C(Cl)C21` (stereo not drawn), the “hERG current change (%, negative = inhibition) at 10uM” value is -0.458%.
As for `O=C(Cn1c(=O)oc2cc(S(=O)(=O)NCc3ccccc3)ccc21)N1CCCC1`, the figure is 15.2%; as for `COc1ccc(C)cc1NC(=O)CN1CCN(C/C=C/c2ccccc2)CC1`, -78.3%; as for `O=C(O)CC1S/C(=N\N=C2\C(=O)Nc3ccccc32)N(c2ccc(O)cc2)C1=O` (stereo not drawn), -53.7%.
Take `O=C(COC(=O)c1ccccc1F)NC(=O)NC1CCCC1`: the “hERG current change (%, negative = inhibition) at 10uM” value is 1.24%.
For the compound `Cc1cc(C(=O)NCC(c2ccco2)N2CCCC2)c2ccccc2n1` (stereo not drawn), the “hERG current change (%, negative = inhibition) at 10uM” value is given as 6.54%.
Consider `COc1ccccc1CNC(=O)C1CCN(S(=O)(=O)c2cccc([N+](=O)[O-])c2)CC1`, for which the “hERG current change (%, negative = inhibition) at 10uM” value is recorded as -3.34%.
As for `Cc1cc(NC(=O)c2cc3n(n2)C(C(F)(F)F)CC(c2ccco2)N3)no1` (stereo not drawn), the figure is 4.63%; as for `CN1CCN(Cc2nc(Cc3cccc(F)c3)no2)CC1c1ccccc1` (stereo not drawn), -18.2%; as for `CCCNC(=O)CCc1c(C)nc2c(c(C)nn2-c2ccccc2)c1C`, 0.304%.
As for `CC(O)CNc1nc2c(c(=O)n(C)c(=O)n2C)n1Cc1cccc(C(F)(F)F)c1` (stereo not drawn), the figure is -12.9%; as for `COc1ccccc1CCc1nnc(CCC(=O)NCCOc2cccnc2)o1`, 7.9%.
Take `COc1ccc(N(CC(=O)NC(C)c2ccccc2)S(=O)(=O)c2ccc(C)cc2)cc1` (stereo not drawn): the “hERG current change (%, negative = inhibition) at 10uM” value amounted to -22.1%.
As for `Cc1cc(C)n2nc(SCc3nnc(SCc4ccccc4Cl)s3)nc2n1`, the figure is 9.19%.
`CCOc1ccccc1CNS(=O)(=O)c1cc(-c2cc(C)no2)ccc1OC`: the “hERG current change (%, negative = inhibition) at 10uM” value came out at -18.4%.

For the origin of these results see article PMC4336329 (PLoS ONE, 2015).
